Measurements from PubChem BioAssay (NCI).
The panel holds about 83,000 compounds, 20% with a hit somewhere; the sample as a whole holds those more often.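 Single-concentration screen, 48 h exposure, 96-well plates. Endpoint: percent growth. Below 10 = active.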 Activity calls are given as the source filed them.

The compounds below were run on 786-0 renal (assay: NCI-60 one-dose screen, 48 h (100 = growth as untreated, 0 = no growth, -100 = all killed)). Settings: 10 µM unless noted.

Structure (SMILES) | growth
COc1ccc2c(c1)c(/C=N/Nc1ccc3ccccc3n1)cn2C | -87% (active)
Cc1ccc(S(=O)(=O)c2nc(S(=O)(=O)c3ccc(C)cc3)c(N3CCN(C)CC3)s2)cc1 | 47.5% (inactive)
COc1cc2c(c(OC)c1OC)C(=O)CC(c1cccc(NC(=O)c3cc(NC(=O)[C@H](C)N)ccc3Cl)c1)O2 (some centres undefined) | 45% (inactive)
Cc1ccc(C(=O)C(c2c[nH]c3ccccc23)c2c[nH]c3ccccc23)cc1 | 32% (inactive)

What follows are compounds tested on COLO 205 colon in the same assay as above. Settings: 10 µM unless noted.

Structure (SMILES) | growth
O=C(c1ccccc1)c1ccc2nc(-c3ccc(F)cc3)[nH]c2c1 | 85.8% (inactive)
CC1(C)CC[C@]2(C(=O)O)CC[C@]3(C)C(=CCC4[C@@]5(C)C[C@@H](O)[C@@H]6OC(c7ccc(F)cc7)OC[C@@]6(C)C5CC[C@]43C)C2C1 (some centres undefined) | -2.36% (active)
N/C(=N\c1nc2ccccc2s1)NC(=O)Nc1ccc(Cl)cc1Cl | -87.7% (active)
CCCCSc1nc(Nc2ccc(S(N)(=O)=O)cc2)c(C#N)c(-c2cc(OC)c(OC)c(OC)c2)n1 | 39.8% (inactive)
O=C(COc1ccc2c(c1)CCCC(=O)N2)NCc1ccccc1 | 106% (inactive)
Nc1nc(-c2ccccc2)c(N=Nc2ccc([N+](=O)[O-])cc2Cl)s1 | 97.6% (inactive)
CC1(C)CC[C@]2(C(=O)O)CC[C@]3(C)C(=CCC4[C@@]5(C)C[C@@H](O)[C@@H]6OC(c7cccc(Br)c7)OC[C@@]6(C)C5CC[C@]43C)C2C1 (some centres undefined) | -31.4% (active)
C#CCOc1ccc(/C=N/Nc2nc(-c3cc4cc(OC)ccc4oc3=O)cs2)cc1OC | 63.6% (inactive)
N#Cc1c(NCc2ccccc2)n[nH]c1Nc1ccccc1 | -8.53% (active)
COc1cc2oc(-c3cccc(C(=O)Nc4ccc(Cl)cc4)c3)cc(=O)c2c(OCC(=O)N[C@@H](Cc2ccccc2)C(=O)O)c1OC | 119% (inactive)
Cn1cc(-c2cc3nc(-c4c[nH]c5ccc(Cl)cc45)cc(N)n3n2)c2ccccc21 | -87.4% (active)
C#C[C@]1(O)CC[C@H]2[C@@H]3CC=C4c5sc(-c6ccc([N+](=O)[O-])cc6)nc5CC[C@]4(C)[C@H]3CC[C@@]21C | -70% (active)
O=C(CSc1nc2ccccc2c(=O)[nH]1)NCCN1CCCCC1 | 99% (inactive)
C#CCOc1cc(N(CC)CC)ccc1C(C(=O)NC(C)(C)C)N(C(=O)C1CCc2cc(F)ccc2O1)c1ccc(F)c(Cl)c1 (centres undefined) | 63.1% (inactive)
O=c1oc2ccccc2cc1-c1csc(N2N=C(c3ccccc3)CC2c2ccc(N3CCOCC3)cc2)n1 (centres undefined) | 118% (inactive)
Cn1cc(-c2cc(N)n3nc(-c4cn(C)c5ncccc45)cc3n2)c2cccnc21 | 43.7% (inactive)
COc1ccc(-c2ccnc(SCc3cc4cc(OC)ccc4[nH]c3=O)n2)cc1 | 15.7% (inactive)
CCOc1ccc(-c2c(C#N)c(-c3ccc(Cl)cc3)nc3n[nH]c(-c4ccc(Cl)cc4)c23)cc1OC | 29% (inactive)
CN(C)c1ccnc(NCCCSC(c2ccccc2)(c2ccccc2)c2ccccc2)c1 | -74.6% (active)
O=C(Cn1c(/C=C/c2ccccc2)nc2ccccc2c1=O)Nc1ccccc1 | 79.3% (inactive)
O=C(O)c1cccc(-c2ccc(/C=N/NC(=O)c3[nH]c4ccc(Br)cc4c3-c3ccccc3)s2)c1 | 101% (inactive)
C#CCOc1cc(N(CC)CC)ccc1C(C(=O)NC(C)(C)C)N(C(=O)C1CCc2cc(F)ccc2O1)c1cc(C)cc(C)c1 (centres undefined) | 31.3% (inactive)
COc1cc2c(c(OC)c1OC)C(=O)CC(c1cccc(NC(=O)c3cc(NC(=O)[C@@H](N)CO)ccc3C)c1)O2 (some centres undefined) | 131% (inactive)
C#CCOc1ccc(/C=N/Nc2nc(-c3ccc(F)cc3)cs2)cc1OC | 68.9% (inactive)
Cc1cc2c(cc1Cl)C(=O)/C(=C/c1ccc(F)cc1)O2 | 119% (inactive)
Cn1cc(-c2cc3nc(-c4cn(C)c5ncccc45)cc(N)n3n2)c2cc(Cl)ccc21 | -93.7% (active)
COc1ccc2[nH]cc(-c3cc(N)n4nc(-c5cn(C)c6ccccc56)cc4n3)c2c1 | -84.7% (active)
COc1ccc(Cc2nn(CC(=O)N/N=C/c3ccc(F)cc3)c(=O)c3c(C)noc23)cc1 | 59.3% (inactive)
Cc1ccc(NCC(=O)Cn2cc(COc3ccc(C=Nc4cnc5ccccc5c4)cc3)nn2)cc1 | 114% (inactive)
Cc1cccc(NC(=O)CN2CCN(c3ncnc4c3cnn4-c3ccccc3)CC2)c1 | 109% (inactive)
